This is a sample that favours compounds with a hit; in the whole collection about 10% have one here.
GPT2 inhibitor = Primary qHTS assay for inhibitors of Glutamate pyruvate transaminase 2 (GPT2); 100,000 tested, 0.25% active; Recombinant GPT2, coupled pyruvate oxidase/HRP Amplex Red fluorescence; Potency, µM (titrated, usually from 57.7 µM), for the others: at the top dose activity change, negative = inhibition, most hits filed as inhibitors; AID 1671188, 2021; Alanine aminotransferase 2 (Homo sapiens), Q8TD30; also: nearly all actives have a fitted effect of over 60% in size
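Fluorescence of coupled pyruvate oxidase/HRP/Amplex Red system (50uM Amplex, 30 min, dark) reports pyruvate formed by GPT2. Enzyme reaction: 10ng/uL GPT2, 2mM L-alanine, 250uM a-KG, 30 min room temperature, pH 7.5; 50uM AOA control.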
FLuc inh = Firefly luciferase inhibition profiling of diverse chemical library using quantitative high-throughput screening; AID 1347043, 2019; Potency, µM (highest dose often 115 µM), most hits filed as inhibitors; Luciferin 4-monooxygenase (Photinus pyralis), P08659; 76,000 tested, 2.5% active; purified P. pyralis luciferase, luminescence, biochemical; also: nearly all actives have a fitted effect of over 65% in size
Target sequence (P08659 whole entry, looked up): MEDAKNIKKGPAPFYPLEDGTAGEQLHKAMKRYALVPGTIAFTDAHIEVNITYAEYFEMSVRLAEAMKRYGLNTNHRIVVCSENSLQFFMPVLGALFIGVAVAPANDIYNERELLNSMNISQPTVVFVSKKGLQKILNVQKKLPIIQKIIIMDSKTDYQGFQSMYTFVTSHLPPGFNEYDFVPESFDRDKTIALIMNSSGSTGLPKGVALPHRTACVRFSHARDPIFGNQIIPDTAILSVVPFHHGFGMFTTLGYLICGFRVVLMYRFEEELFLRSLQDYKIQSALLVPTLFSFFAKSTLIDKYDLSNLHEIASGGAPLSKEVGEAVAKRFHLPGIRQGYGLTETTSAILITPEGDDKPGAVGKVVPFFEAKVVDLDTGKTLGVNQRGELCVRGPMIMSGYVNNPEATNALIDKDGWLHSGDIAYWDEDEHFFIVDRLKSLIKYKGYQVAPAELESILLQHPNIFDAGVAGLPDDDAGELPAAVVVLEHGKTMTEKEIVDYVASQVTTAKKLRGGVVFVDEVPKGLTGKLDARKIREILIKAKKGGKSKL
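Cell-free enzyme assay, 10nM P. pyralis luciferase, luciferin and ATP each at 10uM. Inhibition profiled over a 6-point titration, read as luminescence.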
HEK cytotox = Cytotoxic Profiling in HEK 293 Cell Line of Diverse Libraries Using Quantitative High-Throughput Screening; HEK 293 viability, ATP luminescence (CellTiter-Glo), 48-72 h; 94,000 tested, 6.6% active; Potency, µM (top dose mostly 115 µM), without a hit: at the top dose activity change, negative = cytotoxicity, usual class: inhibitors; AID 1345083, 2018; also: nearly all actives have a fitted effect of over 60% in size
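Read-out: CellTiter-Glo ATP luminescence. Cells: HEK 293, 250 cells/well. Exposure: 48 or 72 hr, 37 degree Celsius.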
NIH3T3 tox = Cytotoxic Profiling in NIH 3T3 Cell Line of Diverse Libraries Using Quantitative High-Throughput Screening; NIH 3T3 viability, CellTiter-Glo ATP luminescence, 48-72 h; Potency, µM (top dose mostly 96.7 µM), without a hit: at the highest dose activity change, negative = cytotoxicity, most hits filed as inhibitors; 94,000 tested, 4.3% active; also: nearly all actives have a fitted effect of over 55% in size
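First NIH 3T3 cells are plated at 400 cells/well; next compound is pinned in; then plates incubate 48 or 72 hr at 37 °C; finally CellTiter-Glo is added and luminescence read after 10 min.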
hNpr1 antagonist = Natriuretic polypeptide receptor (hNpr1) antagonism - Primary qHTS; HEK293 hNpr1 GloSensor cGMP, ANP-stimulated luminescence; Potency, µM (highest dose often 46.3 µM), for inactives: at the top dose activity change, negative = inhibition, usual class: inhibitors; 76,000 tested, 1.6% active; calls by dose curve; also: nearly all actives have a fitted effect of over 60% in size
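HEK293 cells stably expressing human Npr1 and cGMP GloSensor pGS-40F, loaded 2 h with 2% GloSensor reagent, given compound 30 min at room temperature. Luminescence read before and 20 min after 0.1 nM hNppA.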
An asterisk follows results filed as active; i = inactive; ? = inconclusive; . = not tested or not shown; [ ] = remark or other dose. Unless noted, calls follow the shape of the dose curve; as a rule, active = well fitted curve in the direction sought with a large enough effect; inconclusive = small, poorly fitted or top-dose-only effect, or another doubt; inactive = no such curve, though single readings can be large; an effect the other way counts as inactive or inconclusive. % is scaled to controls: 0 for no effect and ±100 for the full control effect; potency is read from the fitted curve at half-maximal effect.

SMILES	GPT2 inhibitor	FLuc inh	HEK cytotox	NIH3T3 tox	hNpr1 antagonist
CC1CC(=O)C2=C(O1)OC1(C)CCC3C(C)(C)C4OC4C(=O)C3(C)C1C2 (centres undefined)	i	.	.	.	.
CNC(=O)c1cc(-c2ccc(C(F)(F)F)cc2)nc2c1cnn2C	.	.	-20%	?	.
CC(C)NC(=O)N1CC[C@H](n2c(=O)n(C)c3cccnc32)C1	-11%	.	1%	i	.
CC1(c2ccccc2)N(Cc2ccccc2F)C(=O)OC12CCN(C(=O)Cc1ccc(O)cc1)CC2 (centres undefined)	-20%	i	?	22µM*	6%
Cc1cccc(-c2cccc(CN3CCC(N[S+](=O)([O-])c4c(C)noc4C)CC3)c2)c1	-12%	.	28µM*	32µM*	.
CCOCC1(C)COc2ccc(C(=O)N(C)Cc3ccccc3)cc2N1 (centres undefined)	i	i	?	?	3%[70.6 µM]
COc1ccc(NC(=O)N2CCc3c(C(=O)NC(C)C)cccc32)cc1	i	0.28µM*	25µM*	?	2.5µM*
CCn1cc(-c2ccncc2)cc1C(=O)NCc1cccc(OC)c1	i	i	?	?	-13%
COc1ccc(Nc2cnc3ccc(-c4ccc(OC)c(OC)c4)nn23)cc1	i	18µM*	?	14µM*	-1%[70.6 µM]
CC1Oc2ccc(NC(=O)Cc3ccc(F)cc3)cc2CN(CC2CC2)C1=O (centres undefined)	4%	i	40µM*	?	5%
O=C1CCC2(CNC(=O)NCCc3ccccc3)CCCC=C2N1 (centres undefined)	i	.	-12%	-12%	.
O=C(CCC1CCCN(S(=O)(=O)c2ccccc2F)C1)NC1CCCCC1 (centres undefined)	-5%	i	32µM*	-25%	?
Cc1nn(-c2ccc(F)cc2)c(Oc2ccc(F)cc2F)c1CCC(=O)N(C)C(C)C	-5%	i	40µM*	?	-18%
O=C(Cc1ccsc1)N1CC(Oc2ccccc2-c2nc(-c3ccccc3)no2)C1	i	?	?	35µM*	-1%
O=C1N(C2CCCCC2)C[C@H]2CN(S(=O)(=O)c3ccc(F)cc3)CCN12	1%[88.5 µM]	i	?	35µM*	-2%[70.6 µM]
CC1=C[C@@H](CNC(=O)C2CC2)[C@H](C(C)C)C[C@H]1Cc1nnc(-c2cncn2C)o1	3%[88.5 µM]	i	?	?	5%[70.6 µM]
COc1cccc(CNC[C@H]2O[C@H](Cc3cc(-c4ccccc4)on3)CC[C@@H]2O)c1	-13%[88.5 µM]	i	112µM*	?	-27%[70.6 µM]
O=C(C[C@@H]1CCNC[C@@H]1Cc1cc(COc2ccccc2)on1)Nc1ccccc1	5%[88.5 µM]	i	40µM*	32µM*	-9%[70.6 µM]
COc1cccc(-c2cc(C(=O)N3CCC(Cn4cccn4)CC3)[nH]n2)c1	2%	32µM*	-1%	?	1%
COc1ccccc1C(=O)N1CC(=O)N(Cc2cccs2)CC(O)C1 (centres undefined)	.	.	?	-22%	.
CCc1noc(-c2cn(C3CCN(C(=O)c4cc(OC)cc(OC)c4)CC3)nn2)n1	4%	i	-1%	-6%	0%
O=C(NCC(=O)N1CCC(Cc2ccccc2)CC1)c1ccc(-c2cccc(C(F)(F)F)c2)cc1	i	.	?	?	.
CC1(COc2ccccc2)COc2ccc(C(=O)NCCOc3ccccc3)cc2N1 (centres undefined)	-17%[88.5 µM]	i	79µM*	?	?
O[C@H]1[C@H](NCc2ccc(-c3ccccc3)cc2)[C@H]2CO[C@H](O2)[C@@H]1Oc1ccccc1	-7%[88.5 µM]	i	89µM*	112µM*	-20%[70.6 µM]
CC(C)NC(=O)c1cc(-c2ccc(Cl)nc2)nc2c1cnn2C	-41%	.	?	22µM*	.
COCCNC(=O)c1nc(-c2ccc(Cl)cc2)c2ccccn12	i	i	?	79µM*	-1%[70.6 µM]
